Assay results published in ChEMBL document CHEMBL3988442, “University of Dundee, Small-Polar-MMV Screening Library” (2021).
In all, about 69,000 compounds went through this assay and about 420 (0.61%) showed an effect of 50% or more. The list comes from a sample in which strong results are over-represented; it also holds similar structures and randomly drawn compounds.

Molecular target: T1, Histidine--tRNA ligase (Leishmania infantum) (UniProt A4I591)
T1 sequence (whole entry): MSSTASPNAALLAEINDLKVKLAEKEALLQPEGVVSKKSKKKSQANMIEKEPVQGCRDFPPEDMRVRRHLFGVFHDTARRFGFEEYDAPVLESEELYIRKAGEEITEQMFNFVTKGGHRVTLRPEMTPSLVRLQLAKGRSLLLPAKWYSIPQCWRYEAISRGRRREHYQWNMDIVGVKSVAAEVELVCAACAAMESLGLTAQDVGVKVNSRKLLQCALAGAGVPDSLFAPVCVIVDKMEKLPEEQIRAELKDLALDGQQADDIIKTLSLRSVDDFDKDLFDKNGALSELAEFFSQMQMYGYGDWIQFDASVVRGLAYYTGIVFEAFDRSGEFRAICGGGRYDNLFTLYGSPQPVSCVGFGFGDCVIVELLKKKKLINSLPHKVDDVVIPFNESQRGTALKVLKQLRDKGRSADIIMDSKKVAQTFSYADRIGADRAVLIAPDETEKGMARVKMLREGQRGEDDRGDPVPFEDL
Assay: Leishmania infantum Histidine tRNA synthetase (LdHisRS)
Format: functional
Design: scale not given: in the data most compounds retested in dose-response had high values
Details: 30 µM

Going from `O=C(c1ccc(F)cc1)N1C[C@@H]2OCCN(c3ncccn3)[C@@H]2C1` to `O=C(c1ccc(F)cc1)N1C[C@@H]2CCN(c3cccnc3)C[C@@H]2C1`, the Percent Effect rises from 18.9% to 20.6%.

First: Cc1nc(COC[C@]23COC[C@H]2CN(Cc2ccoc2)C3)cs1
Second: CCc1cnc(N2C[C@H](OCc3csc(C)n3)[C@H]3COC[C@H]32)nc1
The Percent Effect of the first is higher: 22.6% for the first, 20.7% for the second.

Going from `Cc1nnc(N2C[C@H](OCc3cccnc3)[C@H]3OCCC[C@H]32)s1` to `c1cnc(N2C[C@H]3CCN(c4cccnc4)C[C@H]3C2)nc1`, the Percent Effect falls from 24.3% to 23.1%.

Compared with `COc1cc(F)c(NCc2nc3ccccc3n2C)cc1OC`, `COCCOc1ccc(F)cc1NCc1nc2ccccc2n1C` is lower in Percent Effect: 78.3% for the first, 13.2% for the second.

Compared with `COCCOc1ncccc1NCc1nc2ccccc2n1C`, `CC(=O)Nc1ccc2nc(-c3nccn3CCCN(C)C)ccc2c1` is lower in Percent Effect: 15.7% for the first, 12.8% for the second.

First: CC(=O)N1CCN(C(=O)Nc2ccc(Cl)cc2)[C@H]2CS(=O)(=O)C[C@H]21
Second: CCCn1nccc1C(=O)N1CCN(C(=O)C2CC2)[C@@H]2CS(=O)(=O)C[C@@H]21
The Percent Effect of the first is higher: 8.2% for the first, 0% for the second.

First: O=C(C1CCCC1)N1C[C@@H]2CCN(c3cccnc3)C[C@@H]2C1
Second: O=C(c1ccncc1)N1C[C@@H]2CCN(c3cccnc3)C[C@@H]2C1
The Percent Effect of the first is lower: 14.7% for the first, 23.5% for the second.

Compared with `Fc1cccc(N2C[C@H]3CCN(c4cccnc4)C[C@H]3C2)c1`, `CN1CCCC[C@@H]2[C@H]1[C@@H](c1ccccc1)CCN2C(=O)c1cnccn1` is lower in Percent Effect: 61.5% for the first, 25% for the second.

Compared with `Cn1cccc1C(=O)N1CC[C@H]2[C@@H]1CCC(=O)N2CC1CC1`, `O=C1CO[C@H]2CN(S(=O)(=O)c3ccccc3)C[C@H]2N1CC1CCCCC1` is higher in Percent Effect: 21.1% for the first, 27.8% for the second.

First: O=C(C1CCC1)N1C[C@@H]2CN(Cc3ccncc3)C(=O)[C@@H]2C1
Second: Cc1cccc(CN2C[C@@H]3CN(C4CCOCC4)C[C@@H]3C2=O)c1
The Percent Effect of the first is lower: 15.8% for the first, 19.7% for the second.

Compared with `CCCC(=O)N1CC[C@@H]2[C@H](CC1)N(Cc1cccnc1)CCS2(=O)=O`, `Cc1ccc(CN2CCC[C@@H]3CN(C(=O)c4ccco4)C[C@@H]32)o1` is lower in Percent Effect: 17.3% for the first, 15.5% for the second.

Going from `CCN1C(=O)C[C@@H]2[C@@H]1CCN2S(=O)(=O)c1cccc(C)c1` to `Cc1cccc(CN2C(=O)CC[C@@H]3[C@H]2CCN3Cc2ccc(F)cc2)n1`, the Percent Effect rises from 0% to 20.6%.

First: CC(C)=CCN1CCN(C(=O)c2snnc2C)[C@H]2CS(=O)(=O)C[C@H]21
Second: CC(C)=CCN1C[C@H]2CC[C@@H]1CN(C(=O)Cn1c(C)cc(C)nc1=O)C2
The Percent Effect of the first is lower: 5% for the first, 23.8% for the second.

Going from `CCN1C(=O)CC[C@@H]2N(C(=O)CCn3nccc3C)CCCC[C@@]21C` to `Cc1cc(C)n(CC(=O)N2CCCCC2CCN(C)C)c(=O)n1` (configuration not stated), the Percent Effect rises from 15.7% to 16%.

Compared with `Cc1noc(C[C@@H]2COC[C@H]3CN(S(=O)(=O)C4CC4)C[C@@H]23)n1`, `Cc1cc(C)n(CC(=O)N2C[C@@H]3CC[C@H](C2)N(CC2CCC2)C3)c(=O)n1` is higher in Percent Effect: 12.8% for the first, 57.1% for the second.

Going from `CN1CCN(Cc2c(-c3ccco3)[nH]c3ncccc23)CC1` to `CCN1CCN(Cc2c(-c3ccco3)[nH]c3ncccc23)CC1`, the Percent Effect falls from 18.8% to 4.35%.

Compared with `OC1CCCN(Cc2c(-c3ccco3)[nH]c3ncccc23)C1` (configuration not stated), `NC(=O)C1CCCN(Cc2c(-c3ccco3)[nH]c3ncccc23)C1` (configuration not stated) is lower in Percent Effect: 66.7% for the first, 55.6% for the second.

`OC1CCN(Cc2c(-c3ccco3)[nH]c3ncccc23)CC1` and `c1coc(-c2[nH]c3ncccc3c2CN2CCCOCC2)c1` are the same in Percent Effect: 30.4% for the first, 30.4% for the second.

Compared with `CC(C)OCCCNC(=O)[C@@]12CNC[C@@H]1CN(S(C)(=O)=O)C2`, `CC(C)NC(=O)[C@@H]1C[C@@H]2CCN(Cc3ccoc3)C[C@H]2O1` is higher in Percent Effect: -3.23% for the first, 17.3% for the second.

Going from `CCC1=N[C@@]2(CC[C@@H]3CN(Cc4ccc(Cl)cc4)C[C@@H]32)C(=O)N1` to `CC(=O)Nc1ccc2nc(-c3nccn3C[C@@H]3CCCO3)ccc2c1`, the Percent Effect rises from 3.01% to 51.1%.

Compared with `Cc1ccc(NC(=O)Nc2c(O)oc3ccccc3c2=O)cc1C`, `CC(=O)Nc1ccc2nc(-c3nccn3CC(C)(C)CO)ccc2c1` is lower in Percent Effect: 16.1% for the first, 10.6% for the second.

`O=C(O)C1c2nc[nH]c2CCN1Cc1ccc(-c2ccccc2)s1` (configuration not stated) and `O=C(O)C1c2nc[nH]c2CCN1Cc1ccccc1-c1ccccc1` (configuration not stated) are the same in Percent Effect: 28.8% for the first, 28.8% for the second.

Going from `O=C(O)C1c2nc[nH]c2CCN1CC(c1ccccc1)c1ccccc1` (configuration not stated) to `O=C(NC1CCCC1)N1C[C@H]2CN(c3ccncc3)C[C@@]2(C(=O)O)C1`, the Percent Effect falls from 107% to -1.96%.

Compared with `Cc1ccc(C(=O)N2C[C@@H]3CC[C@H](C2)N(CC2CCC2)C3)s1`, `CC(=O)c1ccc(C(=O)N2C[C@@H]3CC[C@H](C2)N(CC2CCC2)C3)s1` is lower in Percent Effect: 21.9% for the first, 19.2% for the second.

First: CN(C)C(=O)[C@H]1C[C@H]2OCC[C@H]2N(Cc2ccc3c(c2)OCO3)C1
Second: O=C([C@@H]1C[C@@H]2CCN(Cc3ccoc3)C[C@H]2O1)N1CCCC1
The Percent Effect of the first is higher: 29.4% for the first, 2.73% for the second.

Going from `COCC(=O)NC[C@@]1(COc2cnccn2)C[C@@H](O)[C@@H](O)C1` to `Cc1cnc(N2C[C@H]3C[C@H](C(=O)N4CCN(C)CC4)N(C)[C@H]3C2)nc1`, the Percent Effect falls from 10.8% to 5.05%.
